# From the supplement of paper PMC6555819
# What was measured:
# Assay in all cases: PBM binding z-score (relative to random genomic background probes); higher = stronger binding; sequences stand for … in GC…GCGATTGACAGCGTAGAATGAAGG
# [1] = system: FXR:RXRa (NR concentration 270 nM, RXRa partner concentration 90 nM)
# Method in brief: (§1)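 Antibodies against each partner of ligand-free nuclear receptor dimers (one per run) detected binding on custom Agilent 4×180K protein-binding microarrays after 1 h incubation. The double-stranded probes had 34-nt variable regions carrying direct-repeat seeds, single-nucleotide variants, half-site ablations and random human genomic background sequences. Binding z-scores, from regression-normalized fluorescence, use the random background probes as reference.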
# [2] = system: LXRa:RXRa (NR concentration 270 nM, RXRa partner concentration 90 nM)
# Method in brief: as §1
# [3] = system: LXRa homodimer (NR concentration 270 nM)
# Method in brief: as §1
# [4] = system: LXRb:RXRa (NR concentration 270 nM, RXRa partner concentration 90 nM)
# Method in brief: as §1
# [5] = system: LXRb homodimer (NR concentration 270 nM)
# Method in brief: as §1
# [6] = system: PPARa:RXRa (NR concentration 270 nM, RXRa partner concentration 90 nM)
# Method in brief: as §1
# [7] = system: PPARg:RXRa (NR concentration 180 nM, RXRa partner concentration 90 nM)
# Method in brief: as §1
# [8] = system: PPARg:RXRa 270nM:90nM, anti-RXR (NR concentration 270 nM, RXRa partner concentration 90 nM)
# Method in brief: as §1
# [9] = system: PPARg:RXRa 30nM:10nM, anti-RXR (NR concentration 30 nM, RXRa partner concentration 10 nM)
# Method in brief: as §1
# [10] = system: PPARg:RXRa 90nM:30nM, anti-RXR (NR concentration 90 nM, RXRa partner concentration 30 nM)
# Method in brief: as §1
Sequence,PBM binding z-score [1],PBM binding z-score [2],PBM binding z-score [3],PBM binding z-score [4],PBM binding z-score [5],PBM binding z-score [6],PBM binding z-score [7],PBM binding z-score [8],PBM binding z-score [9],PBM binding z-score [10]
CCTACTGGGCCATCATGTCATTGATATCAACGTT,-0.0902,-0.142,-0.139,0.0528,-0.132,0.932,1.49,2.01,0.718,1.35
CCTACTGGGCCAGGGTCATTGATCAGTCAAAGCA,2.51,2.16,0.0124,2.58,-1.02,4.14,3.23,3.68,0.898,2.87
GGAACGAGGGCAAGTTGATAGGAGAGTTTGATGG,0.63,0.287,-0.48,0.289,-0.332,1.81,1.05,0.946,0.0757,0.63
CCTATTAGTTGACCATAAGGGCAAACGAAGCTCG,1.04,0.336,0.545,0.644,0.599,0.695,0.426,0.45,0.0598,0.284
CGTAGCAGGCCAATCTGGGTCACTCAAGGCTTGA,0.309,0.88,-0.711,0.262,-0.737,2.6,2.21,2.03,-0.188,1.08
TCTCGGAGGAGACGAAGGTCAGAGCTTTCCAGAG,0.255,0.507,-0.124,0.569,-1.39,1.62,-0.069,1.26,1.84,1.51
AATACAGGGTCACTAGGCCATAGTAGGTACGAAT,5.83,4.98,1.02,4,0.913,6.01,8.68,6.76,3.65,5.88
CGAACTAGATCAAGGACAGTGAATCTCCGCACGC,-0.0387,-0.559,-0.0881,-0.756,-0.00382,-0.388,0.599,-0.0723,-0.423,-0.36
ATCTCTCGGTAACAAGTTCAGTGAAAGAGAGGAC,0.379,0.429,0.428,0.549,0.942,0.533,0.157,0.369,0.251,0.484
TCTAGTTGGTCAACGGTCACACACTCGAAATGCG,0.705,0.745,0.892,1.04,0.0272,2.38,3.99,5.35,4.78,5.32
ATCGAGAGGTCGAAGGTGAGTATACCCACCCGAA,3.03,2.43,-0.396,1.74,-0.284,4.07,3.99,3.99,1.81,3.84
TGTCAAAGTTCAAAGGTAAAGTAAGTATCCACAC,7.42,6.49,3.99,4.8,1.68,5.87,8.7,7.81,5.23,7.51
CATAGCAGGCCAATCTGGGTCACTCAAGGCTTGA,0.72,1.46,-0.00669,0.604,0.0178,3.01,2.72,2.73,0.652,2.05
GCTGCTAGGTCAACTGATGGTCAGCTACAGCTCG,4.25,2.91,0.26,1.97,0.014,3.65,2.65,2.9,0.862,1.99
CCTATTAGTTGACCATAAGGGCAGCCGAAGCTCG,0.542,-0.0359,0.036,0.218,0.392,0.0636,0.126,0.442,-0.292,-0.0917
CCTTCTGGGCCATCAGGTCATTGATATCAACGTT,1.65,1.19,0.846,1.44,0.0435,2.69,2.21,3.33,1.09,2.63
AGCTCTAGGTAAGACTCAGTTCAGTGAAGAACGC,-0.104,0.132,0.197,-0.188,-0.399,-0.0359,-0.139,0.0762,0.0391,-0.261
GATACAGGGACAGCTAGAGGCCAGAGTATGGAAA,-0.243,-0.821,-0.464,-0.674,-0.57,-0.178,0.636,-0.579,-0.2,-0.369

Sequence,PBM binding z-score [1],PBM binding z-score [2],PBM binding z-score [3],PBM binding z-score [4],PBM binding z-score [5],PBM binding z-score [6],PBM binding z-score [7],PBM binding z-score [8],PBM binding z-score [9],PBM binding z-score [10]
TTACCAAGGTGATCTGAGGTCGTTGATCCAACTC,1.9,3.07,0.554,1.78,-0.164,1.78,0.169,0.846,0.216,0.651
TCTCGGAGGACACGAAAGATCAGAGCTCGACATC,-0.277,0.0528,-0.431,-0.144,-0.969,0.328,0.493,0.915,2.54,1.17
ATCTCCAGGTAAAAGTTCAGTGAATCCCGAGGAT,1.06,1.58,1.65,1.15,0.946,3.5,5.76,6.62,6.15,7.28
AGAATGAGGTAACCAAAGATCAGGGAAACGCTTG,-0.0845,3.81,-0.311,0.439,-0.22,1.21,1.15,0.888,0.575,0.541
ACTTACGGGTCAACGAGGTTGTAGCACGCGTATA,6.76,4.66,0.172,4,0.502,5.6,5.04,4.93,1.89,3.69
CCTAGCAGGCCACTCTGGGTCACTCAAGGCTTGA,1.22,4.55,0.221,1.91,-0.897,2.33,0.363,0.663,-0.56,0.0943
TCTTGTACATCAAGCAGGTTAAGAAAGCCTGAGT,0.785,0.852,-0.0231,0.861,0.106,1.05,-0.153,1.37,3.03,2.18
ATCTCTAGGTAAAGTTCAGGGAAAGATCGATAGA,1.49,2.4,1.88,1.58,1.03,2.86,3.53,4.62,2.77,4.35
GCTCGGAGGACAAGGTCAGAGTTTTGTCCGTAGA,1.98,1.71,-0.00501,1.56,-0.35,2.42,0.985,1.89,-0.291,0.859
ATATGTAGGTTAGCTCGGGTCATTCAGACTAGGC,2.55,4.5,1.52,2.65,0.733,4.08,4.25,3.8,1.34,3.09
CGTCCAATGTCAGAGAGGTCAGTGAATGCCGAGT,2.31,2.29,1.37,2.24,0.168,2.69,0.78,1.62,0.224,1.18
TGGATGAGGTTATAAGATCAGGGAACGTTGCAAA,1.51,1.26,0.181,1.52,0.594,2.42,0.897,1.54,0.844,1.35
GCTGCTATGTCAGGTTGGTCAGCTAACGGGTACG,-0.0269,-0.171,-0.277,-0.513,-0.58,-0.327,-0.164,-0.401,-0.739,-0.312
CCTGCTAGGTCATGGTCAGCAAATCTACAGTATG,3.65,2.33,0.105,1.71,-0.273,3.53,2.37,2.74,0.551,1.8
ATCTCTAGGTAAGACTCAGTTCAGCGAAGAACGC,0.373,0.369,0.471,0.111,0.684,0.278,0.231,0.241,0.0173,0.278
TCGTATAGGTAAACAGGTGAAAGTCCGTAAGTTA,1.19,0.963,0.191,0.852,0.0957,1.95,1.46,2.64,2.92,2.76
CCGGCTGGGGCATAAGGTTACCATAAGCCAGCCC,-0.0908,1.73,-0.45,0.426,-1.54,1.11,0.631,1.5,-0.332,0.706
CATACAGGGTCAGCTAGGCCAGCGTAGGGACGGC,4.29,2.94,-0.144,1.98,0.387,4.38,3.25,2.9,0.559,2.04
